An excerpt weighted towards active compounds, which were near 19% of everything screened.
TDP1 cell CPT: DT40-hTDP1 cell growth loss with CPT. chicken DT40 Tdp1-/-;hTDP1 cells + 20 nM CPT, ATP luminescence, 48 h. Potency, µM (top dose mostly 46.2 µM), for the others: at the highest dose activity change, negative = growth inhibition, usual class: inhibitors. 12% of 420,000 active; also: potency is read from the fitted curve at half-maximal effect; nearly all actives have a fitted effect of over 55% in size
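Cell growth measured by CellTiter-Glo luminescence after a minimum 48 h, 37 C compound exposure with 20 nM CPT in Tdp1-knockout DT40 cells stably expressing hTDP1, seeded 400/well; qHTS titration format.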
HT1080 IDH1KD tx: HT-1080 IDH1 knockdown cell toxicity (counter line) | HT-1080 IDH1 knockdown viability, ATP luminescence, 48 h | Potency, µM (titrated, usually from 46.1 µM), without a hit: top-dose activity, negative = toxicity, most hits filed as cytotoxic | 2% of 360,000 active;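 also: potency is read from the fitted curve at half-maximal effect; 0% = DMSO wells and -100% = cell-free medium wells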
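% activity derives from luminescence (CellTiter-Glo), normalised to DMSO and no-cell wells. HT-1080-IDH1KD cells, 750/well, had 48 h compound exposure at 37 °C.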
DT40 TDP1 no CPT: qHTS for Inhibitors of human tyrosyl-DNA phosphodiesterase 1 (TDP1): qHTS in cells in absence of CPT | AID 686978, 2013 | 15% of 420,000 active | Potency, µM (series often up to 46.2 µM), for inactives: top-dose activity change, negative = growth inhibition, actives largely listed as inhibitors | DT40 Tdp1-/- hTDP1 cells, no CPT, ATP luminescence, 48 h; also: potency is read from the fitted curve at half-maximal effect; nearly all actives have a fitted effect of over 55% in size
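Stably hTDP1-transfected Tdp1-null chicken DT40 cells were treated with library compounds minus camptothecin and grown for at least 48 hr at 37 °C, after which cellular ATP was quantified by luminescence.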
IL1B secr inh: blocks inflammasome-driven IL-1 beta release | 4.7% of 360,000 active | activity change, % at 57.5 µM | THP-1 LPS/ATP IL-1B secretion, AlphaLISA, 16 h; active compounds read low; in the data active = activity change below about -50%; inconclusive = mostly about -30% to -49%
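Secreted IL-1B measured by AlphaLISA bead assay after 16 h compound exposure of THP-1 cells; compounds (final up to 57.5 uM) added 1 h before LPS (250 ng/mL) and ATP (1.25 mM) stimulation; lower signal means less secretion.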
HT1080-NT tox: kills 2HG-producing HT-1080-NT fibrosarcoma cells; 1.6% of 360,000 active; Potency, µM (highest dose often 46.1 µM), without a hit: top-dose activity, negative = less viability, actives largely listed as cytotoxic; HT-1080-NT fibrosarcoma viability, CellTiter-Glo ATP luminescence, 48 h;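 also: NT is the 2HG producing partner of a matched IDH1 knockdown line; potency is read from the fitted curve at half-maximal effect; 0% = DMSO-treated cells and -100% = media-only wells without cells; nearly all actives have a fitted effect of over 55% in size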
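Viability of the 2HG-overproducing fibrosarcoma line after 48 hours of compound exposure at 37 degrees C was determined by luminescence with CellTiter-Glo, and concentration-effect curves were then fitted and categorized.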
* marks the source's active call; other numbers are inactive results; ? = inconclusive; / = not tested or not shown; [ ] = another dose, or the depositor's remark. Unless noted, calls follow the shape of the dose curve; as a rule, active = well fitted curve in the direction sought with a large enough effect; inconclusive = small, poorly fitted or top-dose-only effect, or another doubt; inactive = no such curve, though single readings can be large; an effect the other way counts as inactive or inconclusive. Unless noted, % is scaled to controls: 0 for no effect and ±100 for the full control effect.

SMILES	TDP1 cell CPT	HT1080 IDH1KD tx	DT40 TDP1 no CPT	IL1B secr inh	HT1080-NT tox
CC(C)Cc1nc2oc3c(NCc4cccnc4)ncnc3c2c2c1CCC2	-25.2%	-15.0%	-10.9%	25.5	1.9%
COc1ccccc1Cn1cc(C(=O)c2ccc(C)cc2)c(=O)c2cc3c(cc21)OCCO3	14.6µM*	/	20.6µM*	/	/
COc1ccc([N+](=O)[O-])cc1NC(=O)CC(c1ccccc1)c1ccccc1	?	-0.3%	?	16.6	-8.9%
COC(=O)COc1cccc(NC(=O)C(c2ccccc2)c2ccccc2)c1	-7.0%	-2.0%	-20.5%	-6.9	0.3%
COc1ccccc1/C=C\C(=O)O	-7.4%	/	-5.3%	/	/
C=CCc1cccc2cc(C(=O)NNC(=O)CC#N)c(=O)oc12	-14.7%	-2.3%	-25.1%	-10.5	8.9%
COc1ccc(CCC(=O)Nc2ccc(OC)c(S(=O)(=O)N3CCCCC3)c2)cc1OC	20.6µM*	-20.5%	?	0.0	2.6%
CC(=O)c1cccc(NC(=O)COC(=O)c2ccc(S(C)(=O)=O)c([N+](=O)[O-])c2)c1	6.31µM*	?	10µM*	-89.3*	?
COc1ccc(/C=C/C(=O)Nc2ccccc2C(=O)O)cc1	?	-11.0%	-20.1%	28.5	-6.1%
O=[N+]([O-])c1ccc(/C=N/Nc2cc(Cl)nc(-c3ccccc3)n2)cc1	?	19.4%	?	-0.9	13.5%
Cc1cc(C)n(CCNC(=O)c2cc(COc3ccc4ncccc4c3)on2)n1	20.6µM*	-8.8%	20.6µM*	2.0	0.8%
COC(=O)C[C@H]1C[C@@H]2c3cc(NS(=O)(=O)c4cccc(OC)c4)ccc3O[C@@H]2[C@@H](CO)O1	?	-4.2%	?	-1.3	0.1%
CN1C[C@@H]2C[C@@H](c3cccn3-c3nccs3)N3CCC[C@@]23C1=O	3.5%	23.1%	-6.1%	-17.9	13.6%
CCCCCOc1ccc(C(=O)CCN2CCOCC2)cc1	5.8µM*	?	8.2µM*	-18.3	?
COc1cc(NC(=O)C2CCN(c3nc4ccccc4nc3C(F)(F)F)CC2)cc(OC)c1	16.4µM*	/	25.9µM*	/	/
O=C(Nc1ccc(-c2csc(-c3ccccc3)n2)cc1)c1ccccc1Cl	20.6µM*	-4.7%	?	-11.0	-25.4%
C(=N\Nc1ccccn1)/c1ccc2c(c1)OCCO2	-4.3%	-12.3%	?	-69.2*	-12.8%
COc1cc(NC(=O)CSc2ccc(-c3sc(-c4ccccc4)nc3C)nn2)cc(OC)c1	-86.7%	/	16.4µM*	/	/
O=C(Nc1cc(C(F)(F)F)ccc1-n1cncn1)c1cn2ccccc2n1	?	1.9%	?	-6.5	-0.9%
Cc1ccc(NC(=O)C2CC(=O)N(Cc3ccccc3)C2)cc1S(=O)(=O)N1CCCCCC1 (centres undefined)	29.1µM*	-28.8%	?	-52.0*	-20.4%
Brc1cccc(-c2nc3c4ccccc4ccn3c2CC2CCCCC2)c1	4.4%	3.5%	-23.4%	76.0	1.4%
CN1C(=O)C(O)(CC(=O)c2ccccn2)c2cc(Br)ccc21 (centres undefined)	5.8µM*	-21.0%	5.17µM*	85.7	?
COc1cccc(S(=O)(=O)Nc2ccc3c(c2)[C@H]2C[C@H](CC(=O)N[C@@H](C)c4ccccc4)O[C@H](CO)[C@H]2O3)c1	?	-0.7%	14.6µM*	-14.9	-10.4%
CCc1nc(N2CCN(C(=S)NCCCOC)CC2)c2c3c(sc2n1)CCCC3	16.4µM*	-6.1%	16.4µM*	?	?
Cc1ccc2cc(C)c(SCC(=O)Nc3ccc(S(=O)(=O)N4CCCC4)cc3)nc2c1	?	-6.5%	?	-13.9	4.4%
SMILES	TDP1 cell CPT	HT1080 IDH1KD tx	DT40 TDP1 no CPT	IL1B secr inh	HT1080-NT tox
CCCNC(=O)C1(C)CCN(Cc2ccc(-c3ccccc3)o2)C1 (centres undefined)	23.1µM*	?	?	-13.6	?
CCSc1nnc(NC(=O)c2cccc(OCc3c(C)noc3C)c2)s1	-18.6%	-10.8%	-9.2%	-22.3	-0.5%
CC(C)(C)OC(=O)CC[C@@H](C(=O)NCCCCCCCCCCC(=O)N1CCN(C(=O)OC(C)(C)C)CC1)n1cc(CCCCCNC(=O)OC(C)(C)C)nn1	5.8µM*	-2.9%	4.11µM*	4.6	-7.1%
Cc1ccc(C)c(Cn2c(=O)n(CCCC(=O)NCc3ccco3)c(=O)c3ccccc32)c1	-27.8%	12.7%	?	34.9	17.8%
N#Cc1ccc(-c2ccccc2)nc1SCC(=O)c1cc2ccccc2oc1=O	23.1µM*	?	?	10.2	?
Cn1c(SCc2cc(=O)c3cc(Cl)ccc3[nH]2)nnc1-c1ccccc1	13µM*	/	20.6µM*	/	/
COc1ccc(C)cc1NC(=O)c1oc2ccc(S(=O)(=O)N3CCCCC3)cc2c1C	-4.4%	/	-9.4%	/	/
O=C(Nc1ccccc1O)c1cc(S(=O)(=O)N2CCCC2)ccc1Cl	?	/	20.6µM*	/	/
CCC(c1nnnn1Cc1ccc(F)cc1)N(CCCO)Cc1cc2cc3c(cc2[nH]c1=O)OCO3 (centres undefined)	?	-1.2%	?	-23.6	1.7%
O=C(NCCc1ccccc1F)C1CC(=O)N(c2cccc(C(F)(F)F)c2)C1 (centres undefined)	-17.5%	7.9%	-24.8%	-2.4	1.7%
CC(=O)Oc1ccc(Oc2ccc(-c3noc(C)n3)cc2)cc1	20.6µM*	-29.4%	11.6µM*	0.0	-3.0%
C=CCn1c(C)cc(C(=O)COC(=O)c2ccc(N)c([N+](=O)[O-])c2)c1C	18.4µM*	-7.0%	16.4µM*	-7.0	0.7%
Cc1ccc(NC(=O)c2ccc(Cl)c(S(=O)(=O)N3CCCCCC3)c2)nc1	-29.7%	-13.5%	?	-7.9	?
O=c1c2[nH]c3ccccc3c2ncn1CCC1=CCCCC1	-2.8%	17.1%	-7.5%	49.0	16.9%
Nc1cc(N)nc(SCC(=O)c2ccc3c(c2)NC(=O)CO3)n1	-1.4%	0.0%	-15.1%	-1.4	-6.2%

High-throughput results deposited in PubChem BioAssay by National Center for Advancing Translational Sciences (NCATS).
